Rows were chosen to be rich in hits. Some 18% of all compounds tested hit in one or more screens of this group.
CtBP-E1A inh: qHTS Assay for Inhibitors of the CtBP/E1A Interaction; CtBP / adenovirus E1A interaction (AlphaScreen); AlphaScreen GST-E1A/His-CtBP binding, 1536-well; active compounds read low; activity change, % (concentration not given with the values); 340,000 compounds, 0.49% hits; in the data active = activity change below about -65%; inconclusive = mostly about -30% to -63%
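Homogeneous bead-based format: GST-tagged E1A captured on glutathione donor beads, His-tagged CtBP on nickel acceptor beads; compounds precede bead addition by 2 h at 37 °C.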
DT40 TDP1 CPT: qHTS for Inhibitors of human tyrosyl-DNA phosphodiesterase 1 (TDP1): qHTS in cells in presence of CPT. chicken DT40 Tdp1-/-;hTDP1 cells + 20 nM CPT, ATP luminescence, 48 h. Potency, µM (titrated, usually from 46.2 µM), without a hit: at the highest dose activity change, negative = growth inhibition, hits mostly inhibitors. 420,000 compounds, 12% hits; also: potency is read from the fitted curve at half-maximal effect; nearly all actives have a fitted effect of over 55% in size
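Chicken DT40 Tdp1-/- cells complemented with human TDP1, 400 cells/well, exposed to compounds plus 20 nM camptothecin for at least 48 h at 37 C; viability read as ATP content by CellTiter-Glo luminescence.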
IL-1B inflam inh: qHTS for Inhibitors of Inflammasome Signaling: IL-1-beta AlphaLISA Primary Screen | THP-1 LPS/ATP IL-1B secretion, AlphaLISA, 16 h; active compounds read low | activity change, % at 57.5 µM | 360,000 compounds, 4.7% hits; in the data active = activity change below about -50%; inconclusive = mostly about -30% to -49%
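THP-1 cells pretreated 1 hr with compounds (up to 57.5 uM final), then stimulated with LPS (250 ng/mL final) plus ATP (1.25 mM final); secreted IL-1B measured by AlphaLISA after 16 hr, decreased signal indicating inhibition.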
TDP1 inh: qHTS Assay for Inhibitors of Tyrosyl-DNA Phosphodiesterase (TDP1). Tyrosyl-DNA phosphodiesterase 1 (Homo sapiens), Q9NUW8. recombinant TDP1, AlphaScreen DNA substrate cleavage. Potency, µM (series often up to 130 µM), for the others: at the highest dose activity change, negative = inhibition, most hits filed as inhibitors. 350,000 compounds, 0.28% hits. AID 485290, 2010; also: potency is read from the fitted curve at half-maximal effect; nearly all actives have a fitted effect of over 40% in size
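Compounds were preincubated with Tdp1 (1 nM final) for 15 min at room temperature before substrate (15 nM final) started a 5 min reaction; beads (10 ug/ml final) were then added for 10 min before AlphaScreen detection.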
Six1-Eya2 inh: qHTS Assay for Inhibitors of the Six1/Eya2 Interaction; Homeobox protein SIX1 (Homo sapiens) + Protein phosphatase EYA2 (Homo sapiens), …; AlphaScreen GST-Six1/His-Eya2 binding, biochemical; active compounds read low; activity change, % (no concentration beside the values); 360,000 compounds, 0.56% hits; in the data active = activity change below about -65%; inconclusive = mostly about -30% to -63%
Target sequence (O00167 whole entry, looked up): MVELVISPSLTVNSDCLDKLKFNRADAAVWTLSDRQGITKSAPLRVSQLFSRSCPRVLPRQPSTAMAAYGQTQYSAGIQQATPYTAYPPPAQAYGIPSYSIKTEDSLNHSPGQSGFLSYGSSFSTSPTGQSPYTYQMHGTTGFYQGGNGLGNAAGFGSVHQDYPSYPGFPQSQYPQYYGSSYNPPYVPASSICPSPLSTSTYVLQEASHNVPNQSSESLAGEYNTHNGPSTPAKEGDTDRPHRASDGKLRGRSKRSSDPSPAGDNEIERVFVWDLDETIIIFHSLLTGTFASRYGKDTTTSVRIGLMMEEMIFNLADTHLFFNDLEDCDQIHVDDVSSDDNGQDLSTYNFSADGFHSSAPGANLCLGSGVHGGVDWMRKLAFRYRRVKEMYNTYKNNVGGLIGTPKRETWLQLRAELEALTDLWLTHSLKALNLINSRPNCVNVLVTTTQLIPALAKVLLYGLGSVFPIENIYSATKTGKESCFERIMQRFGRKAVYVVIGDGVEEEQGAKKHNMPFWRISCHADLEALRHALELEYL
Target sequence (Q15475 whole entry, looked up): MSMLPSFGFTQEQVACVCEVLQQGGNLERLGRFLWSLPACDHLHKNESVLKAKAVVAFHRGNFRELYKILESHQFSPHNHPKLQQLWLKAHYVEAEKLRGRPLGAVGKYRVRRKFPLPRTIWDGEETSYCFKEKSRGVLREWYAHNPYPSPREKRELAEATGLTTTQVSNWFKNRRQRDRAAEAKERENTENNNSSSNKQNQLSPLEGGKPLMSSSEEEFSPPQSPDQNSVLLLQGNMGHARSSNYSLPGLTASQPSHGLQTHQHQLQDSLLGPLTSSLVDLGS
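AlphaScreen luminescence read after one hour at 37 °C in darkness. Pin-transferred compounds met GST-Six1 and His-Eya2 protein (5X stock 250 nM/500 nM) plus glutathione donor and Ni-chelate acceptor beads (5X, 50 ug/mL).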
DT40 TDP1 no CPT: qHTS for Inhibitors of human tyrosyl-DNA phosphodiesterase 1 (TDP1): qHTS in cells in absence of CPT. DT40 Tdp1-/- hTDP1 cells, no CPT, ATP luminescence, 48 h. 420,000 compounds, 15% hits. AID 686978, 2013. Potency, µM (series often up to 46.2 µM), for inactives: at the highest dose activity change, negative = growth inhibition, actives largely listed as inhibitors; also: potency is read from the fitted curve at half-maximal effect; nearly all actives have a fitted effect of over 55% in size
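Luminescent ATP content (CellTiter-Glo) served as the growth readout. Knockout chicken DT40 cells expressing human TDP1 were exposed to compounds without camptothecin for a minimum 48 hr at 37 °C.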
The depositor's hits bear a star; i = inactive; ? = inconclusive; / = no result given; [ ] = remark or other dose. Unless noted, calls follow the shape of the dose curve; as a rule, active = well fitted curve in the direction sought with a large enough effect; inconclusive = small, poorly fitted or top-dose-only effect, or another doubt; inactive = no such curve, though single readings can be large; an effect the other way counts as inactive or inconclusive. % is scaled to controls: 0 for no effect and ±100 for the full control effect.

SMILES | CtBP-E1A inh | DT40 TDP1 CPT | IL-1B inflam inh | TDP1 inh | Six1-Eya2 inh | DT40 TDP1 no CPT
CCCCSc1nc(C)cc(NC(=S)Nc2ccc(OC)cc2)n1 | -6 | -15% | 55 | 2% | -1 | -28%
CCc1cc(=O)oc2c(CNCc3c(F)cccc3Cl)c(O)ccc12 | 5 | 18µM* | 10 | / | 3 | -2%
O=C(Nc1ccn(Cc2ccccc2F)n1)c1ccc(COc2ccc(Br)cc2)cc1 | 0 | 11µM* | -27 | 1% | 1 | ?
Cc1cccc(C)c1Nc1c(-c2ccccn2)nc2ccccn12 | / | 6.5µM* | 32 | 10% | -84* | 6.5µM*
NC(=S)n1[nH]c(-c2ccc([N+](=O)[O-])cc2)c(N=Nc2cccc(Cl)c2)c1=O | 0 | 8.2µM* | ? | 8% | 5 | 6.5µM*
COC(=O)c1[nH]c2cc(C)ccc2c1NC(=O)CN1CCCc2ccccc21 | -6 | ? | -27 | 8% | -13 | 26µM*
CCOc1ccccc1NC(=O)COc1ccc(S(=O)(=O)NC2CCCCC2)cc1 | / | ? | / | 1% | / | ?
CO[C@H]1[C@H](O[C@H]2O[C@@H](C)[C@@H](O[C@@H]3C[C@](C)(O)[C@H](OC(=O)CC(C)C)[C@H](C)O3)[C@@H](N(C)C)[C@@H]2O)[C@@H](CC=O)C[C@@H](C)[C@@H](O)/C=C\C=C/C[C@@H](C)OC(=O)C[C@H]1OC(C)=O | / | / | / | -2%[56.1 µM] | / | /
Cc1c(C(=O)NCc2ccc(Cl)c(Cl)c2)sc(=O)n1Cc1ccc(S(C)(=O)=O)cc1 | -5 | ? | ? | / | -3 | 18µM*
Cc1ccc(Nc2nnc(SCc3cc(=O)n4cc(C)ccc4n3)s2)cc1 | -67* | ? | 19 | 3% | -23 | -9%
CN1/C(=C\C(=O)c2cccs2)C(C)(C)c2ccccc21 | 79 | -11% | 0 | / | 82 | -11%
COC(=O)c1cc(NS(=O)(=O)c2ccc3c(c2)CCC(=O)N3)cc(C(=O)OC)c1 | -3 | -17% | -2 | 6% | 2 | -16%
O=C1N[C@@H](Cc2c[nH]c3ccccc23)COC(=O)[C@@H](Cc2ccc(F)cc2)C/C=C\C[C@H]1CC(=O)N(CCO)Cc1ccccc1 | -13 | ? | ? | 5% | 0 | 21µM*
Cn1c(=O)n(C)c2cc(CNC(=O)[C@H]3O[C@@H](n4ccc(=O)[nH]c4=O)[C@H](O)[C@@H]3O)ccc21 | -15 | 5% | -21 | / | 8 | 11%
COc1ccc2[nH]cc(CCNC(=O)CC[C@H]3O[C@@H](n4cc(C)c(=O)[nH]c4=O)C[C@@H]3O)c2c1 | 2 | -2% | 12 | 0%[56.1 µM] | 0 | -3%
O=C1C=C(N(CCO)CCO)C2(CCCCC2)O1 | 5 | -5% | 17 | -7% | 0 | 13%
Cc1cccc(-c2nc(=S)c3c(n2Cc2ccco2)CCCC3)c1 | 2 | 21µM* | 6 | 5% | -6 | ?
Cc1ccc(C(=O)Cc2nc3ccccc3[nH]2)cc1 | 16 | ? | -101* | / | 6 | -29%
CCCN1C(=O)c2[nH]nc(-c3cccc(OC)c3)c2C1c1ccccn1 (configuration not stated) | / | ? | / | -2% | / | 21µM*
CCOC(=O)c1cccc(NC(=O)C2=C(C)C(=O)OC23CCCCC3)c1 | / | ? | / | 7% | / | ?
COc1ccccc1-c1noc(-c2ccc(NC3CCCC3)c([N+](=O)[O-])c2)n1 | / | 18µM* | / | 6% | / | 23µM*
Cc1ccc(NC(=S)Nc2ccc3[nH]c(=O)[nH]c3c2)cc1 | -3 | ? | ? | 7% | -2 | ?
Cc1ccc2nc(C)cc(C(=O)N3CCCC(N4CCN(c5ccccc5C)CC4)C3)c2c1 (configuration not stated) | 1 | 15µM* | -3 | 3% | -2 | ?
O=C(CSc1ccc(F)cc1)Nc1ccc(N2CCOCC2)c(Cl)c1 | -5 | -29% | 0 | 0% | 10 | ?
CCCCCc1ccc(-c2cn(Cc3ccc(C(=O)c4ccccc4)cc3)nn2)cc1 | 9 | 3.3µM* | 4 | / | 13 | 4.1µM*
SMILES | CtBP-E1A inh | DT40 TDP1 CPT | IL-1B inflam inh | TDP1 inh | Six1-Eya2 inh | DT40 TDP1 no CPT
Cc1cccc(CCNC(=O)c2cc3c(=O)n(C)c4ccccc4c3n2C)c1 | / | ? | / | 0% | / | ?
O=C(NCCCn1ccnc1)/C(=C\c1ccc(Br)cc1)NC(=O)c1ccccc1F | -6 | -11% | -13 | 4% | -1 | -29%
Cc1ccc(/C=C/c2nc3ccccc3c(=O)[nH]2)cc1 | -12 | ? | -11 | 10% | -8 | ?
Cc1ccc(Nc2nc3ccccc3c(=O)s2)cc1C | 4 | 16µM* | 0 | 4% | 10 | 12µM*
COCc1ccc(C(=O)N2CCCC(N3CCN(c4ccccc4C)CC3)C2)s1 (configuration not stated) | 3 | 15µM* | -15 | 5% | -7 | ?
CC(C)CN(C(=O)COC(=O)c1c2c(nc3ccccc13)CCC2)c1c(N)n(Cc2ccccc2)c(=O)[nH]c1=O | -9 | ? | -51* | 1% | -5 | ?
COC(=O)C1CCCCN1C(=O)c1cc(COc2cccc3cnccc23)on1 (configuration not stated) | / | / | / | 4% | / | /
CC1=NN(C(N)=S)C(=O)C1N=Nc1c(Br)cc(Br)cc1Br (configuration not stated) | -18 | -28% | 8 | / | -10 | -28%
COCCn1nnnc1C(c1ccc(OC)cc1OC)N1CCN(c2ccccc2)CC1 (configuration not stated) | 10 | -20% | 1 | 2% | ? | -22%
CN(c1cc2c(c3c1ccn3C)C1CCC2C1)C1CCCCC1 (configuration not stated) | ? | ? | 21 | / | ? | ?
CCCCN(C)CCNC(=O)c1cc(-c2ccc(Cl)s2)nc2ccccc12 | / | 23µM* | / | 0% | / | 23µM*
Nc1ccc(N(c2ccccc2)c2ccc(N)cc2)cc1 | -18 | 16µM* | 17 | 13% | -20 | 13µM*
NC(Cc1ccc(Cl)cc1)c1csc(NC(=O)Nc2ccccc2-c2ccccc2)n1 (configuration not stated) | -7 | 13µM* | ? | / | -6 | 12µM*
COc1cc(CNCc2cccnc2)ccc1OCC(=O)NC1CCCCC1 | 0 | 8% | 0 | 8% | -5 | -14%
O=S(=O)(c1ccc(Cl)cc1)c1nc(-c2ccco2)oc1SCc1ccccc1F | / | 23µM* | / | 9% | / | 16µM*
Cc1ccc(OCC(=O)Nc2ccc3nc(SCc4ccccc4)sc3c2)cc1 | / | -23% | / | -3% | / | ?
Cc1ccc(NC(=O)COc2coc(CN3CCc4ccccc43)cc2=O)cc1Cl | -1 | 23µM* | -6 | / | 1 | 15µM*
COc1ccc(Nc2nc(C)c3ccccc3n2)cc1 | 5 | -12% | -24 | 9% | 6 | -26%
Cn1c(SCC(=O)Nc2ccccc2C(F)(F)F)nc2c(c1=O)SCC2 | 6 | 16µM* | i | -6% | -4 | 10µM*
